Measurements as given in PubChem BioAssay (NCATS).
Where “and” joins values, the source holds several entries; their conditions need not be identical. Equal values may be shown once. Inconclusive results are not listed. Where a call stands in place of a potency, no number is given. Calls of active or inactive are those of the source. Calls follow the shape of the full dose curve.

Experiment: Primary qHTS to identify inhibitors of SARS-CoV-2 cell entry (AID 1645846); also: nearly all actives have a fitted effect of over 45% in size
Conditions: SARS-CoV-2 pseudovirus cell entry assay, luminescence; activity change, negative = inhibition: at 57.1 µM (top of the series) unless noted; series mostly up to 57.1 µM
How it was run: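 HEK293 cells stably expressing human ACE2, pre-treated 1 h with compound, then infected with MLV particles pseudotyped with Wuhan-Hu-1 spike (C-terminal 19-aa truncation). Luciferase luminescence after 48 h at 37 °C, normalised to spike PP and bald PP.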
Potency is read from the fitted curve at half-maximal effect.

| SMILES | Potency | activity change, negative = inhibition |
| --- | --- | --- |
| Nc1nc2ccc(OC(F)(F)F)cc2s1 | inactive | – |
| CC1COc2c(N3CCN(C)CC3)c(F)cc3c(=O)c(C(=O)O)cn1c23 (stereo not drawn) | – | -0.258% |
| Cc1nnc(SCC2=C(C(=O)O)N3C(=O)[C@@H](NC(=O)Cn4cnnn4)[C@H]3SC2)s1 | inactive | – |
| CC(=O)Oc1cc(C(C)C)c(OCCN(C)C)cc1C | inactive | – |
| CCC(Cc1c(I)cc(I)c(N)c1I)C(=O)O (stereo not drawn) | inactive | – |
| Cc1c[nH]c2ccccc12 | – | -24.2% |
| O=C(O)/C=C(\CC(=O)O)C(=O)O | – | 0.545% |
| CC(C)CN(C[C@@H](O)[C@H](Cc1ccccc1)NC(=O)O[C@H]1CO[C@H]2OCC[C@H]21)S(=O)(=O)c1ccc(N)cc1 | inactive | – |
| CC(=O)N1CCN(c2ccc(OC[C@H]3CO[C@](Cn4ccnc4)(c4ccc(Cl)cc4Cl)O3)cc2)CC1 | 15.8 µM (active) | – |
| COc1cc(NS(C)(=O)=O)ccc1Nc1c2ccccc2nc2ccccc12 | 1 µM (active) and 708 nM (active) | – |
| O=C(O)CCCC[C@@H]1SC[C@@H]2NC(=O)N[C@@H]21 | inactive | – |
| C#CCC(Cc1cnc2nc(N)nc(N)c2n1)c1ccc(C(=O)N[C@@H](CCC(=O)O)C(=O)O)cc1 (stereo partly drawn) | – | -93.7% |
| CCCN1CCCC[C@H]1C(=O)Nc1c(C)cccc1C | – | -27.2% |
| CN1C(C(=O)Nc2ccccn2)=C(O)c2sccc2S1(=O)=O | inactive | – |
| CO/N=C(/C(=O)N[C@@H]1C(=O)N2C(C(=O)OCOC(=O)C(C)(C)C)=C(C)CS[C@H]12)c1csc(N)n1 | – | -24.9% |
| NCCS(=O)(=O)O | inactive | -2.14% |
| COc1ccnc(CS(=O)c2nc3ccc(OC(F)F)cc3[nH]2)c1OC (stereo not drawn) | inactive | – |
| c1ccc2c(CC3=NCCN3)cccc2c1 | – | 0.334% |
| Oc1ccccc1 | inactive | – |

| SMILES | Potency | activity change, negative = inhibition |
| --- | --- | --- |
| CC(=O)OCC(=O)[C@@]1(O)[C@H](OC(C)=O)C[C@H]2[C@@H]3CCC4=CC(=O)C=C[C@]4(C)[C@@]3(F)[C@@H](O)C[C@@]21C | inactive | – |
| NS(=O)(=O)c1cc(C2(O)NC(=O)c3ccccc32)ccc1Cl (stereo not drawn) | inactive | – |
| CC(=O)S[C@@H]1CC2=CC(=O)CC[C@]2(C)[C@H]2CC[C@@]3(C)[C@@H](CC[C@@]34CCC(=O)O4)[C@H]12 | – | -11% |
| CCCCCCCCCCOc1cc2c(=O)c(C(=O)OCC)c[nH]c2cc1OCC | – | -22.6% [at 5.25 µM] |
| O=C(O)CN(CCN(CC(=O)O)CC(=O)O)CCN(CC(=O)O)CC(=O)O | inactive | – |
| COc1ccc(-c2cc(=O)c3c(O)cc(O[C@@H]4O[C@H](CO[C@@H]5O[C@@H](C)[C@H](O)[C@@H](O)[C@H]5O)[C@@H](O)[C@H](O)[C@H]4O)cc3o2)cc1O | inactive | – |
| CC(C)(C)CC(C)(C)c1ccc(OCCOCC[N+](C)(C)Cc2ccccc2)cc1 | 20 µM (active) | – |
| NCc1ccc(S(N)(=O)=O)cc1 | inactive | – |
| C/C=C1\[C@H]2C=C(C)C[C@]1(N)c1ccc(=O)[nH]c1C2 | inactive | – |
| OC[C@H]1O[C@@H](n2cnc3c2NC=NC[C@H]3O)C[C@@H]1O | – | -15% and -28% |
| Clc1cccc(Cl)c1NC1=NCCN1 | inactive | – |
| CCC(C(=O)NC(=O)NC(C)=O)c1ccccc1 (stereo not drawn) | inactive | – |
| CC(C(=O)O)c1cccc(Oc2ccccc2)c1 (stereo not drawn) | – | -1.5% |
| Cc1ccc(C(C)C)cc2c(C)ccc1-2 | inactive | – |
| NC(CO)(CO)CO | inactive | – |
| NC1CCN(c2nc3c(cc2F)c(=O)c(C(=O)O)cn3-c2ccc(F)cc2F)C1 (stereo not drawn) | inactive | – |
| CCN(CC)CCNC(=O)c1cc(S(C)(=O)=O)ccc1OC | inactive | – |
| O=C1CC[C@H](C(=O)N2CCCCC2)N1 | – | 2.86% |
